From PMC7862700, “An all-to-all approach to the identification of sequence-specific readers for epigenetic DNA modifications on cytosine”

What was measured:
Experiment in all cases: DAPPL (digital affinity profiling via proximity ligation, sequencing); 10 mM Tris-HCl pH 7.5, 50 mM NaCl, 1 mM DTT, 4% glycerol, room temperature, 30 min; GST-TFs on glutathione beads, 16-mer random dsDNA library, 0.1% formaldehyde crosslink after washing; high values mean tight binding
FLI1 = molecular target: T1, FLI1 (Homo sapiens, UniProt Q01543 1-452); conditions: protein: recombinant; tags: N-terminal GST; dsDNA, one strand shown
T1 sequence: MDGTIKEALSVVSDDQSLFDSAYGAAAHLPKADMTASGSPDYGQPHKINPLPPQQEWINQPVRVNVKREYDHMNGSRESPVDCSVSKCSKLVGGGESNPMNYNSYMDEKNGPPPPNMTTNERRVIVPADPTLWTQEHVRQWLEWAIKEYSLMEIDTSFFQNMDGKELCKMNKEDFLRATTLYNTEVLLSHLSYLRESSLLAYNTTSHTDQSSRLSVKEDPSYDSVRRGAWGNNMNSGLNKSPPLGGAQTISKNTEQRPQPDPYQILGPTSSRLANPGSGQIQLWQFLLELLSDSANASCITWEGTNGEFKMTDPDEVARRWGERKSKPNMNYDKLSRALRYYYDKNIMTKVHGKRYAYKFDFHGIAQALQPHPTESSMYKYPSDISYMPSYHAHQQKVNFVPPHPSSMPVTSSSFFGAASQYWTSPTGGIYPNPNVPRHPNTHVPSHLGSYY
How it was run: (§1)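 Human transcription factors fused to GST were expressed in yeast, captured on glutathione beads, given DNA barcodes and pooled with a GST-only negative control. Pools were incubated with 200 nmole of a 16-mer random double-stranded DNA library in Tris/NaCl/DTT/glycerol buffer at room temperature for 30 min. They were then washed, crosslinked with 0.1% formaldehyde, proximity-ligated (BsaI/T4 ligase, 1 h, 37 °C), PCR-amplified and sequenced on an Illumina NextSeq500. Binding signal is each 6-mer's read frequency for a factor divided by its frequency for the GST control.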

ELK1 = molecular target: T2, ELK1 (Homo sapiens, UniProt P19419 1-428); conditions: protein: recombinant; tags: N-terminal GST; dsDNA, one strand shown
T2 sequence: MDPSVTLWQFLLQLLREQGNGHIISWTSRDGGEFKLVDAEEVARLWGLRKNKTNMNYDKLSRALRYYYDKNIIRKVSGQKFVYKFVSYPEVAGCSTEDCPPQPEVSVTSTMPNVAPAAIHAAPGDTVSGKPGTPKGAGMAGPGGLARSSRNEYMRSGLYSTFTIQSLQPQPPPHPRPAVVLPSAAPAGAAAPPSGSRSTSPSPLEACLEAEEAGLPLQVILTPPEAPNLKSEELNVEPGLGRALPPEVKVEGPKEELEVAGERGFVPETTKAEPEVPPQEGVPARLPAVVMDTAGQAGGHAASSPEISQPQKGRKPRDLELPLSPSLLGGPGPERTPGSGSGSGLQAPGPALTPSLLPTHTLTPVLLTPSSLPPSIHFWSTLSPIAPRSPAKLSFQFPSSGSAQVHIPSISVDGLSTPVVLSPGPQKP
How it was run: as §1

GABPA = molecular target: T3, GABPA (Homo sapiens, UniProt Q06546 1-454); conditions: protein: recombinant; tags: N-terminal GST; dsDNA, one strand shown
T3 sequence: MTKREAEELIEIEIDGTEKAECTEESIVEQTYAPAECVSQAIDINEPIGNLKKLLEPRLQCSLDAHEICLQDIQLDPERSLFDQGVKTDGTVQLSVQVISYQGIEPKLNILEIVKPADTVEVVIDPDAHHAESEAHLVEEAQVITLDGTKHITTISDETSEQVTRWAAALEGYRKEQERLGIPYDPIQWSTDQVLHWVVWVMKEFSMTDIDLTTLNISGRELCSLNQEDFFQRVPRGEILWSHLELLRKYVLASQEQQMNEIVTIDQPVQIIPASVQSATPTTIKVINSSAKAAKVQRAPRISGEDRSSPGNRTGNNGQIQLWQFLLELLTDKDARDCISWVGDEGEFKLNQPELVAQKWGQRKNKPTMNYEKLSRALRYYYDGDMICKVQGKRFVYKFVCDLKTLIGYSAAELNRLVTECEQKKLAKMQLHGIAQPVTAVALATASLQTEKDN
How it was run: as §1

ERG = molecular target: T4, ERG (Homo sapiens, UniProt P11308 1-479); conditions: protein: recombinant; tags: N-terminal GST; dsDNA, one strand shown
T4 sequence: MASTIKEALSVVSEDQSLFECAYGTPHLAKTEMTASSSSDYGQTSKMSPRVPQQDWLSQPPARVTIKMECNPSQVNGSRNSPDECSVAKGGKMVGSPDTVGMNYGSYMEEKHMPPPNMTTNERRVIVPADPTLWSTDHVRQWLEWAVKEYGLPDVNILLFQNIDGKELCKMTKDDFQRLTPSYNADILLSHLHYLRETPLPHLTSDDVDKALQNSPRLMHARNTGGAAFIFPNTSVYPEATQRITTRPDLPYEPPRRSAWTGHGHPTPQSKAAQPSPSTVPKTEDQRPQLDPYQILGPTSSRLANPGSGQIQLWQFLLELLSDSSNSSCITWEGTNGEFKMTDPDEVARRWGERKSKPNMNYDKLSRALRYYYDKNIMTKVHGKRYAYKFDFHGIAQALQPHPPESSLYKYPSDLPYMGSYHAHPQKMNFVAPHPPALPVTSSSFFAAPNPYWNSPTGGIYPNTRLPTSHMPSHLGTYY
How it was run: as §1

ELF1 = ELF1 (Homo sapiens, UniProt P32519 1-619); conditions: protein: recombinant; tags: N-terminal GST; dsDNA, one strand shown
Chain of ELF1 (P32519 whole entry): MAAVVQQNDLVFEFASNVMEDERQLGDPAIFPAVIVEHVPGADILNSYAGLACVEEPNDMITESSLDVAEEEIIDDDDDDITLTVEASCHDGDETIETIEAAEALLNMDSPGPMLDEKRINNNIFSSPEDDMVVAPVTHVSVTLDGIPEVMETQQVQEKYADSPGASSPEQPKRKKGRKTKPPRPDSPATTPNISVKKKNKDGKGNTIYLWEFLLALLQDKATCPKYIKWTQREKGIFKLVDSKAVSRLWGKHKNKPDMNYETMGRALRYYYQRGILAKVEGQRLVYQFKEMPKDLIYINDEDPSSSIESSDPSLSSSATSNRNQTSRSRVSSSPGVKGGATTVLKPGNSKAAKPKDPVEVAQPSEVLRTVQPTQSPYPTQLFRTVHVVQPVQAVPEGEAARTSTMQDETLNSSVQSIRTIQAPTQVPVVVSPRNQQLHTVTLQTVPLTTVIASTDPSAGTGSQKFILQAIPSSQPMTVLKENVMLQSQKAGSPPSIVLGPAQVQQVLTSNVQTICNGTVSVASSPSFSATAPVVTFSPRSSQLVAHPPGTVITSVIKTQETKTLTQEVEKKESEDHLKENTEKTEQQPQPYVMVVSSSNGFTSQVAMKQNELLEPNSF
How it was run: as §1

EHF = molecular target: T5, EHF (Homo sapiens, UniProt Q9NZC4 1-300); conditions: protein: recombinant; tags: N-terminal GST; dsDNA, one strand shown
T5 sequence: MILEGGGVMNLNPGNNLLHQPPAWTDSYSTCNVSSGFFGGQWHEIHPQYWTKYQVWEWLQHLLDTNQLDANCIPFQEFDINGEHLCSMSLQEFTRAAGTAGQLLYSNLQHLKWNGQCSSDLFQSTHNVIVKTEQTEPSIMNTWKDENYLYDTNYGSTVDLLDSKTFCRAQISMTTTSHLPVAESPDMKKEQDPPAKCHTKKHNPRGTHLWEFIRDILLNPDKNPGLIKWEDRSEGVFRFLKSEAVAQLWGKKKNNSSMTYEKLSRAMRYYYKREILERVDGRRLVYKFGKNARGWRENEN
How it was run: as §1

SPI1 = SPI1 (Homo sapiens, UniProt P17947 1-270); conditions: protein: recombinant; tags: N-terminal GST; dsDNA, one strand shown
How it was run: as §1

SPIB = SPIB (Homo sapiens, UniProt Q01892 1-262); conditions: protein: recombinant; tags: N-terminal GST; dsDNA, one strand shown
Chain of SPIB (Q01892 whole entry): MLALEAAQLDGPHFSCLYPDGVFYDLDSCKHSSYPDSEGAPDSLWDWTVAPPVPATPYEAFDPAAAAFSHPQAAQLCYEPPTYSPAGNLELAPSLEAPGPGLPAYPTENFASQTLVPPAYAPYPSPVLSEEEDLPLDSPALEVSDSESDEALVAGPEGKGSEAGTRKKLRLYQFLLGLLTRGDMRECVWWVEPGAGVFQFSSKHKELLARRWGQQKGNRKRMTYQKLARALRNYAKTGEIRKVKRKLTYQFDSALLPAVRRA
How it was run: as §1

ELK3 = molecular target: T6, ELK3 (Homo sapiens, UniProt P41970 1-407); conditions: protein: recombinant; tags: N-terminal GST; dsDNA, one strand shown
T6 sequence: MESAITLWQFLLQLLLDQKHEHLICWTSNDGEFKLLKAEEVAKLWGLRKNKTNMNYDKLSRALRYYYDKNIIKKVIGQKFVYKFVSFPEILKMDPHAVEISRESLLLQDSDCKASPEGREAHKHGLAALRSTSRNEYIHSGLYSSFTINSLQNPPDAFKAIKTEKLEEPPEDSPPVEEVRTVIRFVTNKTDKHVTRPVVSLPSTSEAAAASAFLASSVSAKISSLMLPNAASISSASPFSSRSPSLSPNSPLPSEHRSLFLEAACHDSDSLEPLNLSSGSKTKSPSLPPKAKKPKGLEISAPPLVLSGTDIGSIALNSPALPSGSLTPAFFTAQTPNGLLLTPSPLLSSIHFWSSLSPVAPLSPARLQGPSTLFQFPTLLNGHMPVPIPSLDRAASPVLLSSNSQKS
How it was run: as §1

FEV = molecular target: T7, FEV (Homo sapiens, UniProt Q99581 1-238); conditions: protein: recombinant; tags: N-terminal GST; dsDNA, one strand shown
T7 sequence: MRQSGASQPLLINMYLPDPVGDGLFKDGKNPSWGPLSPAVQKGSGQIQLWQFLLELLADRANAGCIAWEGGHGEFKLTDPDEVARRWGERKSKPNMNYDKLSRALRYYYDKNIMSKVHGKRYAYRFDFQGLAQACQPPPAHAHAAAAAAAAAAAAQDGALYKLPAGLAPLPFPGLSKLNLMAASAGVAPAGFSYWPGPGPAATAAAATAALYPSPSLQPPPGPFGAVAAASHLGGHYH
How it was run: as §1

ETV5 = ETV5 (Homo sapiens, UniProt P41161 1-510); conditions: protein: recombinant; tags: N-terminal GST; dsDNA, one strand shown
Chain of ETV5 (P41161 whole entry): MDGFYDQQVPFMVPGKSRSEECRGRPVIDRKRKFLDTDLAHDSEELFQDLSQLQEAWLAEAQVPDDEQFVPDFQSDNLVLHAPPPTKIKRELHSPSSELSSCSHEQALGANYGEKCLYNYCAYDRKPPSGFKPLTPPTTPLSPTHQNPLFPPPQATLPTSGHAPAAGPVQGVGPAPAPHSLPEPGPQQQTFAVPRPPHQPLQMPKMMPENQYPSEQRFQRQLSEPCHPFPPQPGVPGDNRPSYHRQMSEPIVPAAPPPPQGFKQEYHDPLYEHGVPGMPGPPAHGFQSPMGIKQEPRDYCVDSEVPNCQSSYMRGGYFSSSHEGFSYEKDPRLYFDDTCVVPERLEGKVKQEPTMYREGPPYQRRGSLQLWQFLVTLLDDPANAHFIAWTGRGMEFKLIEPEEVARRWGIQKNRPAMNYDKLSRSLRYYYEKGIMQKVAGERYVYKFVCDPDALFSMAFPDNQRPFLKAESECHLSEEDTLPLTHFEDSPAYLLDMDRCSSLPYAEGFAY
How it was run: as §1

HSF1 = HSF1 (Homo sapiens, UniProt Q00613 1-529); conditions: protein: recombinant; tags: N-terminal GST; chain copies: 3; dsDNA, one strand shown
Chain of HSF1 (Q00613 whole entry): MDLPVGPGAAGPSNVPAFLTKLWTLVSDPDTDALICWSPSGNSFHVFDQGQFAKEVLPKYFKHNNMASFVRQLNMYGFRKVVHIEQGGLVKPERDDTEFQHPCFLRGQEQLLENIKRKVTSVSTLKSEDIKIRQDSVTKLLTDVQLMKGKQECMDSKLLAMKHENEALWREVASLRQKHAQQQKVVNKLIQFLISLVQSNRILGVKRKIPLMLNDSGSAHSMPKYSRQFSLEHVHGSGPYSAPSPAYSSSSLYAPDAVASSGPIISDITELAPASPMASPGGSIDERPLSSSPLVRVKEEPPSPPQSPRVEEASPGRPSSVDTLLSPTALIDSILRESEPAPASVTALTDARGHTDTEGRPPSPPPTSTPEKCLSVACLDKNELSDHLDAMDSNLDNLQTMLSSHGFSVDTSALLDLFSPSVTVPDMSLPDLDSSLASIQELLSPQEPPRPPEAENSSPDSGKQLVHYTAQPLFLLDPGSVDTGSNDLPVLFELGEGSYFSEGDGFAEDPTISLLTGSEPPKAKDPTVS
How it was run: as §1

SPIC = molecular target: T8, SPIC (Homo sapiens, UniProt Q8N5J4 1-248); conditions: protein: recombinant; tags: N-terminal GST; dsDNA, one strand shown
T8 sequence: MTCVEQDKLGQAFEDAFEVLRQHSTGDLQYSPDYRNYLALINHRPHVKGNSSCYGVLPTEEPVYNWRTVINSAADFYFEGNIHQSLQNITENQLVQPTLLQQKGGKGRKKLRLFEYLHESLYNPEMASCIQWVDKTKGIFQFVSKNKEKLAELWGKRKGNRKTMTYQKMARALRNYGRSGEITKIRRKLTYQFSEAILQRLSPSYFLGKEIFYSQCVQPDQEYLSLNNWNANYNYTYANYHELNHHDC
How it was run: as §1

ELF4 = ELF4 (Homo sapiens, UniProt Q99607 1-663); conditions: protein: recombinant; tags: N-terminal GST; dsDNA, one strand shown
Chain of ELF4 (Q99607 whole entry): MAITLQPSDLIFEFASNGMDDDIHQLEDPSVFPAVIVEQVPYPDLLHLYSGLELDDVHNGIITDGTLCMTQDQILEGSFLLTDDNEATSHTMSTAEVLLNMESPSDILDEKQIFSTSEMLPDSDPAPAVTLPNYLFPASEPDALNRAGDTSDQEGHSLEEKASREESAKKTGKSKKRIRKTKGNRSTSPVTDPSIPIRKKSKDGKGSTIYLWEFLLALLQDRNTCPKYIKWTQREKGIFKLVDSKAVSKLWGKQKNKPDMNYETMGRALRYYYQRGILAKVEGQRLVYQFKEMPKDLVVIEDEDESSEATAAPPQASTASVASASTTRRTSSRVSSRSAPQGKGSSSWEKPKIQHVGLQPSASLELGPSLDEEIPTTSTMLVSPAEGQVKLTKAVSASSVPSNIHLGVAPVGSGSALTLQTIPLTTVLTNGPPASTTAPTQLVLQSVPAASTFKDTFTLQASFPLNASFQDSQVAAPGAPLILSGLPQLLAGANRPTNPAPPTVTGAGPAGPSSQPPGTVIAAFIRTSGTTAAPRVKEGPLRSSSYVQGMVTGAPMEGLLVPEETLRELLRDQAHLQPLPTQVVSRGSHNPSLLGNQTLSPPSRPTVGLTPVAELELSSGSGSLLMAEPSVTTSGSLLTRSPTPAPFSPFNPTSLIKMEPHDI
How it was run: as §1

ELK4 = molecular target: T9, ELK4 (Homo sapiens, UniProt P28324-2 1-405); conditions: protein: recombinant; tags: N-terminal GST; dsDNA, one strand shown
T9 sequence: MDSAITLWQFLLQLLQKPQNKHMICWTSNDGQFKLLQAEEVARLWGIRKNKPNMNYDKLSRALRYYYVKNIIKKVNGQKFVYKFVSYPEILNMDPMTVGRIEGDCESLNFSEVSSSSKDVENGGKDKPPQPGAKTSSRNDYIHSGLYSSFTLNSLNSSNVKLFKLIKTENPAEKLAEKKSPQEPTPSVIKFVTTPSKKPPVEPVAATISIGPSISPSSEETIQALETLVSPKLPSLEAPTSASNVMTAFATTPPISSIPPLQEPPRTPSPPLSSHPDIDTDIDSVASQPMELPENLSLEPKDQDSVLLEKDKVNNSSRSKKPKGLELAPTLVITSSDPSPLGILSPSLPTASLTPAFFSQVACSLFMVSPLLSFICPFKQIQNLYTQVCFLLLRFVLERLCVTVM
How it was run: as §1

ETV2 = molecular target: T10, ETV2 (Homo sapiens, UniProt O00321 1-342); conditions: protein: recombinant; tags: N-terminal GST; dsDNA, one strand shown
T10 sequence: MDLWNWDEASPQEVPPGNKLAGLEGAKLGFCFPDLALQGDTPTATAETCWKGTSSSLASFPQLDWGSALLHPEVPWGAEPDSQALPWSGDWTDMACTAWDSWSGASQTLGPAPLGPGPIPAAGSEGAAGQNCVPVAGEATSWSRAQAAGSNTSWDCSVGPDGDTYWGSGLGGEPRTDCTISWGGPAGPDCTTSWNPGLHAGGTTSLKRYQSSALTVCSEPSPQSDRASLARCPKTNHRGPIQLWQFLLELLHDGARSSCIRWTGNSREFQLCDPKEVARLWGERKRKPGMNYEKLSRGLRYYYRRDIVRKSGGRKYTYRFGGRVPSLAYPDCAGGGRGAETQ
How it was run: as §1

ELF3 = molecular target: T11, ELF3 (Homo sapiens, UniProt P78545 1-371); conditions: protein: recombinant; tags: N-terminal GST; dsDNA, one strand shown
T11 sequence: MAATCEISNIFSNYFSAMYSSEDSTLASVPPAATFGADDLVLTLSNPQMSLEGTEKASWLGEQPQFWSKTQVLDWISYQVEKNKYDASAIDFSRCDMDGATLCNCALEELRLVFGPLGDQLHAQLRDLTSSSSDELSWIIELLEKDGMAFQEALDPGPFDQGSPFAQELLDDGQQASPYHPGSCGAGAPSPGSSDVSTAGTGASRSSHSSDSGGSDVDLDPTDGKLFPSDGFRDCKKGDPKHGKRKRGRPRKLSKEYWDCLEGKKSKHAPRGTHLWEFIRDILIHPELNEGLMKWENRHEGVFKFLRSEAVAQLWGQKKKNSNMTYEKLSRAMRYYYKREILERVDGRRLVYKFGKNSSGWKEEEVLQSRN
How it was run: as §1

CRX = CRX (Homo sapiens, UniProt O43186 1-299); conditions: protein: recombinant; tags: N-terminal GST; dsDNA, one strand shown
Chain of CRX (O43186 whole entry): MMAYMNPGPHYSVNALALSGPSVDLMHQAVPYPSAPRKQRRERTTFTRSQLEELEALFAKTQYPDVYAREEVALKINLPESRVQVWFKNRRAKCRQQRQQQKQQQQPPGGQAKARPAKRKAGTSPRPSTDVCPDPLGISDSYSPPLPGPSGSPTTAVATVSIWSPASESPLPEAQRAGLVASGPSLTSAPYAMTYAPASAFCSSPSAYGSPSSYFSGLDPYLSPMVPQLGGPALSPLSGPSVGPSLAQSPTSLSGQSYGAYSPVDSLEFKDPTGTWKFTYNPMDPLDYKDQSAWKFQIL
How it was run: as §1

ETV1 = ETV1 (Homo sapiens, UniProt P50549 1-477); conditions: protein: recombinant; tags: N-terminal GST; dsDNA, one strand shown
Chain of ETV1 (P50549 whole entry): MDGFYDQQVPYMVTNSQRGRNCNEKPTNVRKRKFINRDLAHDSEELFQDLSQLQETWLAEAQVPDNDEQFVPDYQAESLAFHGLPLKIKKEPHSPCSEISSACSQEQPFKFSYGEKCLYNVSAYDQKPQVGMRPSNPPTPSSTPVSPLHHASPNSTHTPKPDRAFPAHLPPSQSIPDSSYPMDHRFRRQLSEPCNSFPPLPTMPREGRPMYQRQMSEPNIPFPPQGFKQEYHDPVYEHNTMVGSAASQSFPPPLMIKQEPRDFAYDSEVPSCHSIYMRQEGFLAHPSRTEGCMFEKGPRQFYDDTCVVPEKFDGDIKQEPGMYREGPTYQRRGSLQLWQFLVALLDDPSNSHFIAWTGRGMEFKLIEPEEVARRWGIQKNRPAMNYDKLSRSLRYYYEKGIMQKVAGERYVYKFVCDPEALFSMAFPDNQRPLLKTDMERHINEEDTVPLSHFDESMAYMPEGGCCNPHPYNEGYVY
How it was run: as §1

Sequence: CTAACC
- binding signal (FLI1): 1.12 fold enrichment (6-mer frequency, TF over GST control)
- binding signal (ELK1): 1.23 fold enrichment (6-mer frequency, TF over GST control)
- binding signal (GABPA): 1.09 fold enrichment (6-mer frequency, TF over GST control)
- binding signal (ERG): 1.16 fold enrichment (6-mer frequency, TF over GST control)
- binding signal (ELF1): 1.12 fold enrichment (6-mer frequency, TF over GST control)
- binding signal (EHF): 1.17 fold enrichment (6-mer frequency, TF over GST control)
- binding signal (SPI1): 1.14 fold enrichment (6-mer frequency, TF over GST control)
- binding signal (SPIB): 1.08 fold enrichment (6-mer frequency, TF over GST control)
- binding signal (ELK3): 1.29 fold enrichment (6-mer frequency, TF over GST control)
- binding signal (FEV): 1.16 fold enrichment (6-mer frequency, TF over GST control)
- binding signal (ETV5): 1.19 fold enrichment (6-mer frequency, TF over GST control)
- binding signal (HSF1): 1.05 fold enrichment (6-mer frequency, TF over GST control)
- binding signal (SPIC): 1.08 fold enrichment (6-mer frequency, TF over GST control)
- binding signal (ELF4): 1.2 fold enrichment (6-mer frequency, TF over GST control)
- binding signal (ELK4): 1 fold enrichment (6-mer frequency, TF over GST control)
- binding signal (ETV2): 1.11 fold enrichment (6-mer frequency, TF over GST control)
- binding signal (ELF3): 1.27 fold enrichment (6-mer frequency, TF over GST control)
- binding signal (CRX): 1.09 fold enrichment (6-mer frequency, TF over GST control)
- binding signal (ETV1): 1.16 fold enrichment (6-mer frequency, TF over GST control)
